From PubChem BioAssay AID504332 (National Center for Advancing Translational Sciences (NCATS), 2011) come the findings set out here.

The campaign covered roughly 350,000 compounds. About 31,000 (8.9%) were called active. A call without a number means that no potency is given here. About 15% were inconclusive and are not listed. This is one part of a sample in which actives are shown more often than they occur. Unmarked numbers belong to inactive results. Calls follow the shape of the dose curve; as a rule, active = well fitted inhibition curve with a large enough effect; inconclusive = small, poorly fitted or top-dose-only effect; inactive = no such curve, though single readings can be large or run the other way.
Potency is read from the fitted curve at half-maximal effect.

Histone-lysine N-methyltransferase EHMT2 (Homo sapiens), sequence (Q96KQ7 913-1193 limits assumed): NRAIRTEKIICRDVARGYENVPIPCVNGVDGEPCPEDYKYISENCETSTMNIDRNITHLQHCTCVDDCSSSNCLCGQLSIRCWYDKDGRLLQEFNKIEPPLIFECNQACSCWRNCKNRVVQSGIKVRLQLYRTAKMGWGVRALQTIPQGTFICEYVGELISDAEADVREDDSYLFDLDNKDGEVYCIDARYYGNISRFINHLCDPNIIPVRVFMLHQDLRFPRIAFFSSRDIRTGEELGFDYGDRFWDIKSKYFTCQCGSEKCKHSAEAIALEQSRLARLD

For this assay, the target named is Histone-lysine N-methyltransferase EHMT2 (Homo sapiens) (UniProt Q96KQ7). Nature of the assay: qHTS Assay for Inhibitors of Histone Lysine Methyltransferase G9a. Also: nearly all actives have a fitted effect of over 75% in size. The note with it: G9a H3K9 monomethylation, AlphaScreen, 2 h; series mostly up to 59 µM. Summed up:
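Readings reflect AlphaScreen signal from monomethyl-H3K9 antibody detection. HMT at 20 nM; substrate b-H3K9 500 nM; cofactor SAM 20 uM; 2 h RT reaction; compounds tested as titrations in qHTS with 15 min preincubation.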
Background: qHTS replaces the single test concentration by a dilution series.
With `COC(=O)c1ccc(NCC(=O)c2ccccc2)cc1`, the Potency is 50.1 µM (active). As to `CCOc1ccc(Nc2c(S(=O)(=O)c3ccccc3)cnc3ccccc23)cc1`, the Potency entry is “inactive”. On the same count and under the same terms, the entry for `Cc1cccc(-n2c(Cc3cc(=O)[nH]c(=O)[nH]3)nnc2SCC(=O)Nc2cccc(C(F)(F)F)c2)c1` is “inactive”.

With `O=C(NNC(=S)NCc1ccco1)C(c1ccccc1)c1ccccc1`, the activity, negative = inhibition was 0.815% [at 102 µM]. In the case of `Cc1ccc(CSCC(=O)N(C)CC(=O)Nc2cccc(F)c2)cc1`, the Potency result was “inactive”. `O=C(Cc1ccccc1)NNC(=O)C1CCN(c2ncccn2)CC1`: the activity, negative = inhibition is 2.95% [at 102 µM].

With `C[C@H]1[C@H]2c3nc4ccccc4n3C[C@H]1ON2C1CCCCC1`, the activity, negative = inhibition was 20.1% [at 102 µM]. For `C=CCn1c(C23CC4CC(CC(C4)C2)C3)n[nH]c1=S`, the Potency was 3.16 µM (active). For the molecule `COc1ccc(-c2nnc(SCc3cccnc3)o2)cc1`, the Potency entry is “inactive”. In the case of `Oc1c(C=Nc2cccc3nsnc23)ccc2ccccc12`, the Potency was 2.24 µM (active).

For `CC1=C(C(=O)Nc2ccccc2)C(c2cccs2)C(C#N)=C(SCC#N)N1` (configuration not stated), the Potency is 12.6 µM (active). Regarding `CCc1nn(CCCC(=O)NCc2ccccc2OC)c(=O)c2cc3occc3n12`, the Potency result is “inactive”. Consider `CC(C)(C)c1ccc(C(=O)NCC(c2ccc(Cl)cc2)N2CCOCC2)cc1` (configuration not stated), for which the Potency result was “inactive”. Still for that read-out and setting: then `Cc1ccc(S(=O)(=O)n2nc(C)c(S(=O)(=O)N3CCCCCC3)c2C)cc1`, with “inactive”. For `CN(C(=O)C1CCN(c2ncnc3c2nc2n3CCCCC2)CC1)C1CCCCC1`, the Potency result is “inactive”. `COc1ccc(S(=O)(=O)NCc2cccn2Cc2cccc(C)c2)cc1`: the Potency entry is “inactive”. As for `CCCC(=O)Nc1ccc2oc(-c3ccc(O)c(Br)c3)nc2c1`, the Potency entry was “inactive”.

Turning to `CCCCN1C(=O)c2[nH]nc(-c3ccccc3O)c2C1c1cccc(OCc2ccccc2)c1` (configuration not stated), the Potency result was “inactive”.

With `CCN(CC)c1ccc(C2C(C(N)=O)=C(C)Nc3nc(SCc4ccccc4)nn32)cc1` (configuration not stated), the Potency entry is “inactive”. `Cn1cc(Cl)c(C(=O)NNC(=S)Nc2cccc(Cl)c2)n1`: the Potency is 15.8 µM (active). As for `Cc1cccc(N2CCN(C(=O)COCc3cc(-c4ccc5c(c4)OCO5)on3)CC2)c1C`, the Potency entry is “inactive”. For the molecule `O=C(Nc1cccc(F)c1)NC1CCCCCCC1`, the Potency entry was “inactive”. Same read-out and setting: then `CC1=NN(Cc2ccccc2)C(=O)/C1=C/c1ccc(N(C)C)cc1`, with 10 µM (active); and `Cc1cccc(NC(=O)c2nc[nH]c2C(=O)NCC(=O)OCc2ccccc2)c1`, with “inactive”. On the same count and under the same terms, then `CCc1ccc(S(=O)(=O)Nc2ccc(C)c(NS(C)(=O)=O)c2)cc1`, with “inactive”. As to `Clc1ccccc1-c1cc(COc2ccc3ccccc3c2)no1`, the Potency result is “inactive”.

Consider `Fc1ccc(-c2nn(-c3ccccc3Cl)c3c2cnc2ccccc23)cc1`, for which the Potency entry was “inactive”.
